Screens: PubChem BioAssay, National Center for Advancing Translational Sciences (NCATS)
Shown are actives, neighbours in structure and some others; about 21% of the full set was active somewhere.
Pf growth 48h: inhibits P. falciparum growth in the first generation, 48 h; hit rate 5.9% among 310,000; Potency, µM (titrated, usually from 28.7 µM), without a hit: at the top dose activity change, negative = inhibition, actives largely listed as inhibitors; P. falciparum luciferase growth in erythrocytes, 48 h; note: potency is the fitted concentration of half-maximal effect; % is set by controls: 0 for no effect and ±100 for the full control effect
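Luciferase-expressing parasites in RBCs, 2% Hct / 0.1% parasitemia final; RPMI 1640 + 0.5% Albumax; 37 C, 5% CO2, one generation; luminescence read-out, lower signal = inhibition.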
Shiga toxin inh: inhibitors of Shiga toxin in Vero cells | Vero cells, Shiga toxin protein synthesis inhibition reporter | inhibition, % at 38.7 µM | hit rate 9.2% among 290,000; in the data active = inhibition mostly above about 28%, no sharp cut-off; inactive = mostly below about 43%; note: 0% is about no effect
Pf growth 96h: P. falciparum growth inhibition at 96 hour, primary screen for plastid delayed-death inhibitors; P. falciparum luciferase reporter growth, 96 h; Potency, µM (highest dose often 28.7 µM), for inactives: at the highest dose activity change, negative = inhibition, most hits filed as inhibitors; hit rate 6.9% among 320,000; note: potency is the fitted concentration of half-maximal effect; % is set by controls: 0 for no effect and ±100 for the full control effect
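Compounds incubated with erythrocytes infected by luciferase-expressing P. falciparum (2% hematocrit, 0.05% parasitemia final) for 96 hours, 37 C in 5% CO2. Growth inhibition scored as decreased luciferase luminescence.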
Cycloheximide cs: affects cycloheximide protein synthesis inhibition readout, counter-screen. cell reporter, cycloheximide protein synthesis inhibition counterscreen. max response, %. hit rate 12% among 300,000; in the data active = max response mostly above about 13%, no sharp cut-off; inactive = mostly below about 14%; note: read at 38.3 µM for the half of the compounds with a filed dose; 0% is about no effect
* hit, by the source's call. Unless noted, calls come from the whole dose curve; as a rule, active = well fitted inhibition curve with a large enough effect; inconclusive = small, poorly fitted or top-dose-only effect, or another doubt; inactive = no such curve, though single readings can be large or run the other way.

What do the screens show for `CC(Sc1nnc(C2CC2)n1Cc1ccccc1)C(=O)N1CCNC1=O` (stereo unspecified)?
Pf growth 48h: 8.2%; Pf growth 96h: -3.5%

What do the screens show for `C/C(=N\Nc1ccc(C(F)(F)F)cn1)c1ccncc1`?
Pf growth 48h: -1.0%; Shiga toxin inh: 100.8*; Pf growth 96h: 27.5%; Cycloheximide cs: 23.8*

Results for CCOC(=O)CN(C(=O)Cn1nnc(-c2ccc(C)cc2)n1)C(CC)C(=O)NC1CCCC1 (stereo unspecified) ?
Pf growth 48h: inconclusive; Shiga toxin inh: -8.9; Cycloheximide cs: -4.7

What do the screens show for `COc1cc(/C=C2\C(=O)N(CCC#N)N=C2C)ccc1OCC(=O)Nc1ccccc1`?
Pf growth 48h: 19.1%; Shiga toxin inh: 65.7*; Pf growth 96h: 10.7%; Cycloheximide cs: 62.9*

Results for CCOc1ccccc1NC(=O)Nc1ccccn1 ?
Pf growth 48h: inconclusive; Shiga toxin inh: -19.2; Pf growth 96h: inconclusive; Cycloheximide cs: 4.3

What do the screens show for `CCC(NC(=O)Nc1nnc(C(F)(F)F)s1)(C(F)(F)F)C(F)(F)F`?
Pf growth 48h: 1.65µM*; Shiga toxin inh: -8.0; Pf growth 96h: -43.7%; Cycloheximide cs: 0.6

What do the screens show for `Cc1ccc(C)c(OCC(=O)Nc2ccncc2)c1`?
Pf growth 48h: 0.3%; Pf growth 96h: -12.2%; Cycloheximide cs: 0.7

What do the screens show for `Cc1ccccc1N1CC(C(=O)Nc2nnc(SCCN3CCOCC3)s2)CC1=O` (stereo unspecified)?
Pf growth 48h: inconclusive; Shiga toxin inh: 4.8; Pf growth 96h: 4.15µM*; Cycloheximide cs: 5.1

How did CC(C)Oc1ccc(S(=O)(=O)N2CCOCC2)cc1NC(=O)C1COc2ccccc2O1 (stereo unspecified) do in these assays?
Pf growth 48h: 11.7µM*; Pf growth 96h: 11.7µM*

How did CCOP(=O)(OCC)C(NC(=O)/C=C/c1ccc(OC)cc1)c1ccccc1 (stereo unspecified) do in these assays?
Pf growth 48h: -17.4%; Shiga toxin inh: -9.0; Pf growth 96h: 22.4%; Cycloheximide cs: -3.1

What do the screens show for `CCn1c(O)c(/C=N/NC(=O)c2ccncc2)c(=O)[nH]c1=S`?
Pf growth 48h: 14.3%; Shiga toxin inh: -2.8; Pf growth 96h: 0.0%; Cycloheximide cs: 7.0

What do the screens show for `Cc1nn(-c2ccc(N3CCCCC3)nn2)c(C)c1CCC(=O)Nc1ccc(F)c(F)c1`?
Pf growth 48h: 61.1%; Shiga toxin inh: 102.6*; Pf growth 96h: -29.2%; Cycloheximide cs: 59.8*

How did O=C(N/N=C\c1cccc(F)c1)c1ccc(-c2ccccc2)cc1 do in these assays?
Pf growth 48h: 8.0%; Shiga toxin inh: 26.1; Pf growth 96h: -26.5%; Cycloheximide cs: 21.1*

Results for CCOC(=O)c1[nH]c(Cc2[nH]c(C(=O)OCC)c(C)c2CCC(=O)OC)c(CCC(=O)OC)c1C ?
Pf growth 48h: 1.65µM*; Shiga toxin inh: -9.4; Pf growth 96h: 89.2%; Cycloheximide cs: -0.9

How did Cc1ccc(O)c(-c2cc(C(F)(F)F)[nH]n2)c1 do in these assays?
Pf growth 48h: inconclusive; Shiga toxin inh: -3.0; Pf growth 96h: 14.7µM*; Cycloheximide cs: -0.8

How did Cc1nc(CCNC(=O)C2CCC(=O)N(Cc3cccc(F)c3)C2)sc1C (stereo unspecified) do in these assays?
Pf growth 48h: 5.3%; Shiga toxin inh: -4.9; Pf growth 96h: 25.4%; Cycloheximide cs: 0.9

How did O=C(c1ccc(Cn2c(=S)[nH]c3cc4c(cc3c2=O)OCO4)cc1)N1CCN(c2ncccn2)CC1 do in these assays?
Pf growth 48h: 11.7µM*; Shiga toxin inh: -6.8; Pf growth 96h: inconclusive; Cycloheximide cs: -4.5

How did Cc1cc(C)cc(OCC(=O)Nc2ccc3c(c2)OCO3)c1 do in these assays?
Pf growth 48h: 22.5%; Shiga toxin inh: 15.9; Pf growth 96h: inconclusive; Cycloheximide cs: 16.1

How did COc1ccc(CNC(=O)Cn2c(=O)oc3ccccc32)cc1OC do in these assays?
Pf growth 48h: -24.2%; Shiga toxin inh: 23.2; Cycloheximide cs: 5.0

How did CCCOc1ccc(CCCN=C(N)N)cc1Cl do in these assays?
Pf growth 48h: inconclusive; Shiga toxin inh: 27.4; Pf growth 96h: -12.3%; Cycloheximide cs: 0.4

How did O=C(/C=C/c1ccccc1)Nc1nc(-c2ccncc2)cs1 do in these assays?
Pf growth 48h: inconclusive; Shiga toxin inh: 34.6; Pf growth 96h: inconclusive; Cycloheximide cs: 28.1*

Results for COc1cccc(N2C(=O)Nc3ccc(Br)cc3C2(O)C(=O)NCCN(C)C)c1 (stereo unspecified) ?
Pf growth 48h: -2.8%; Shiga toxin inh: -4.8; Pf growth 96h: 15.8%; Cycloheximide cs: -6.5

Results for NC(=O)CCn1c2ccccc2c2ccccc21 ?
Pf growth 48h: 4.4%; Shiga toxin inh: 9.3; Pf growth 96h: 48.4%; Cycloheximide cs: 1.3

Results for COc1ccccc1NC(=O)C(=O)Nc1ccccn1 ?
Pf growth 48h: 396.2%; Shiga toxin inh: 93.9*; Pf growth 96h: inactive; Cycloheximide cs: 76.3*

Results for CCN(CC(=O)Nc1ccc(OC)cc1)C(=O)c1cc(S(=O)(=O)N(C)C)ccc1N1CCCC1 ?
Pf growth 48h: inconclusive; Pf growth 96h: -9.4%

Results for C/C(=N\OC(=O)c1ccc(F)cc1)c1nccs1 ?
Pf growth 48h: 48.1%; Shiga toxin inh: 53.3; Pf growth 96h: 7.4%; Cycloheximide cs: 46.7*

What do the screens show for `CCCn1c2ccccc2c2nnc(SCc3[nH]c(=O)[nH]c3C(=O)CCCCC(=O)OCC)nc21`?
Pf growth 48h: inconclusive; Shiga toxin inh: -5.0; Pf growth 96h: 10.4µM*; Cycloheximide cs: -2.8

Results for O=C(Cn1nc(-c2ccccc2)oc1=O)OCC(=O)c1ccc(F)c(F)c1 ?
Pf growth 48h: inconclusive; Pf growth 96h: -28.3%

What do the screens show for `O=C(CNC(=O)C1CCCCC1)NNC(=O)c1ccccc1Br`?
Pf growth 48h: inconclusive; Shiga toxin inh: -7.2; Pf growth 96h: inconclusive; Cycloheximide cs: -1.9

Results for CCOC(=O)C(CS)NCCN[C@@H](CS)C(=O)OCC (stereo partly specified) ?
Pf growth 48h: -12.7%; Pf growth 96h: -16.6%

Results for COc1ccc(-n2nc(C(=O)NCC(=O)N3CCCCC3)c3ccccc3c2=O)c(OC)c1 ?
Pf growth 48h: 20.9%; Shiga toxin inh: 32.7; Pf growth 96h: inconclusive; Cycloheximide cs: 17.9*

How did COc1ccc2c(c1OC)C(=O)N1N=C(c3ccc(O)cc3)CC21 (stereo unspecified) do in these assays?
Pf growth 48h: 1.31µM*; Shiga toxin inh: -0.2; Pf growth 96h: 33.0%; Cycloheximide cs: 15.2

How did O=C(Cc1ccccc1)Nc1ccccc1C(=O)O do in these assays?
Shiga toxin inh: 75.7*; Pf growth 96h: -11.8%; Cycloheximide cs: 35.0*

Results for O=C(NCCCC1CCCC1)C1CCC(=O)N(Cc2cccc(C(F)(F)F)c2)C1 (stereo unspecified) ?
Pf growth 48h: 2.6%; Shiga toxin inh: 16.4; Pf growth 96h: 11.7µM*; Cycloheximide cs: 1.5

Results for Nc1cccc(Oc2ccc3c(c2)C(=O)N(CC2CCCO2)C3=O)c1 (stereo unspecified) ?
Pf growth 48h: 75.5%; Shiga toxin inh: 81.7*; Pf growth 96h: 62.8%; Cycloheximide cs: 35.2*

Results for Cc1c(C(c2ccc(C(=O)O)cc2)c2c(C)n(C)n(-c3ccccc3)c2=O)c(=O)n(-c2ccccc2)n1C ?
Shiga toxin inh: -4.3; Pf growth 96h: 14.7%; Cycloheximide cs: -3.6

What do the screens show for `CCC(C)C(NC(=O)C(CC(C)C)NC(=O)C(CO)NC(=O)C1CCC(=O)N1)C(=O)OC` (stereo unspecified)?
Pf growth 48h: 17.1%; Shiga toxin inh: -6.5; Pf growth 96h: 7.1%; Cycloheximide cs: 4.0
